ssDAF-12 act: activators of S. stercoralis DAF-12 nuclear receptor. HEK293 ssDAF-12/GRIP1 lit1-tk-luc reporter, luminescence; % of 3 µM dafachronic acid response. activation, % at 6.8 µM. 370,000 compounds, 1% hits;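 active = activation above the mean over all tested compounds plus 3 SD, cut at about 0.9% in these data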;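 note: 0% = DMSO-only wells and 100% = 3 µM delta7-dafachronic acid wells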
SMARCA2 activ: activators of SMARCA2 function; MG213 cells, MMTV-luciferase reporter, dexamethasone, overnight; activation, % at 9.1 µM; 370,000 compounds, 1% hits; AID 652017; in the data active = activation above about 7.8%;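 note: 0% = vehicle wells and 100% = reference activator wells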
DAX1 StAR inh: blocks DAX1 repression of SF-1 activated StAR promoter. HEK293T StAR-luciferase reporter, SF-1/DAX-1 repression relief. inhibition, % at 6.8 µM. 370,000 compounds, 1.1% hits. AID 652010;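 active = inhibition above the mean over all tested compounds plus 3 SD, cut at about 3.6% in these data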;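 note: 0% = DAX-1 cells with DMSO and 100% = cells lacking DAX-1 with DMSO; higher inhibition means more luminescence from relief of DAX-1 repression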
hgDAF12 agonist: activates the H. glycines DAF-12 receptor ligand-binding domain | HEK293 GAL4-hgDAF12 UAS-luciferase reporter, agonist luminescence; normalized to butyrate control | activation, % at 6.8 µM | 370,000 compounds, 1.8% hits | AID 687014;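 active = activation above a cutoff set at the mean of all screened compounds plus 3 SD, cut at about 10% in these data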;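 note: 0% = DMSO wells and 100% = sodium butyrate wells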
hcDAF-12 act: H. contortus DAF-12 activation, primary screen. HEK293 hcDAF-12 lit1-tk-luc reporter, luminescence; 0% DMSO, 100% Δ7-dafachronic acid. activation, % at 6.8 µM. 370,000 compounds, 1.4% hits. AID 652067;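 active = activation above the mean of all tested compounds plus 3 SD, cut at about 5.5% in these data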;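 note: 100% = response to 3 µM Δ7-dafachronic acid high control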
Numbers without * were called inactive; x = no result given. Hits are enriched below; roughly 4.2% of the tested compounds scored in any of these assays.

SMILES	ssDAF-12 act	SMARCA2 activ	DAX1 StAR inh	hgDAF12 agonist	hcDAF-12 act
O=C(Cc1cccs1)N/N=C/C(Cl)=C/c1ccccc1	-0.7	3.7	1.7	11.5*	3.2
COC(=O)Cc1ccc2c3ccccc3n(C)c2c1	-1.2	0.4	-0.3	3.9	5.8*
COC(=O)C1(C(=O)OC)Cc2ccccc2N(S(=O)(=O)c2ccc(C)cc2)C1CC(C)=O (stereo not drawn)	-1.3	3.4	-1.0	-2.3	-0.7
CC(=O)Nc1ccc(C)cc1	-1.8	3.1	1.2	-2.6	-0.5
CN(C)c1ccc(NC(=S)OC2CCC23CCC(c2ccccc2)CC3)cc1 (stereo not drawn)	-1.5	-4.7	0.4	0.0	-0.6
O=C1NC[C@H](CCCCN2C[C@H](Cc3ccccc3)N(Cc3ccccc3)C(=O)C2=O)N(CCc2ccccc2)C1=O	-1.5	-4.1	3.8*	-0.3	-1.0
OC(c1ccccc1)c1ncc(-c2ccccc2Cl)[nH]1 (stereo not drawn)	-0.6	7.9*	2.4	7.7	3.6
COC(=O)[C@]12C[C@H](CC(=O)NCc3ccccc3)C(=O)N(CCc3ccc(OC)c(OC)c3)C1=C[C@H](C(C)C)O[C@@H]2C1CC1	-1.2	-1.7	-0.4	-1.4	-2.6
c1ccc(OCc2nc3ccccc3[nH]2)cc1	-0.9	7.7	2.3	11.0*	-0.2
CCCCN1C(=O)N2Cc3cc(OC)ccc3C2CS1(=O)=O (stereo not drawn)	-0.6	3.5	1.4	11.3*	5.6*
O=C(Nc1ccc(CN2CCOCC2)cc1)c1ccccc1F	-0.4	2.2	2.5	11.8*	2.4
CCC(C)c1ccc(NC(=O)CSc2nnc(-c3cccc(C)c3)n2C)cc1 (stereo not drawn)	-1.9	-4.5	-1.2	-0.9	-2.3
CCN(C(=O)CSc1nnnn1-c1ccc(Cl)cc1)C1CCS(=O)(=O)C1 (stereo not drawn)	-1.4	-0.7	4.0*	-1.0	-0.1
CC(C)C[C@H]1CNC(=S)N1C[C@H]1CCCN1C[C@H](Cc1ccc(O)cc1)N1C[C@H](CC(C)C)N(CCc2ccccc2)C1=S	-1.0	-1.8	2.8	2.5	-1.2
C[C@H](O)[C@@H]1C(=O)N2CCc3c([nH]c4c(-c5ccc6c(c5)OCO6)cccc34)[C@@H]2C[C@@H]1N(C)C(=O)NC1CCCCC1	-1.1	-2.9	-0.3	0.6	-3.2
O=C1C(=O)N(c2ccc(O)cc2)C(c2ccccc2[N+](=O)[O-])/C1=C(\O)c1ccccc1 (stereo not drawn)	2.2*	-3.6	0.1	3.1	5.5
O=C(NCCc1ccc(Cl)cc1)c1ccc2ccccc2n1	-1.3	-0.9	0.4	4.7	6.0*
CCn1cc(C(=O)NCCCN2CCC(C)CC2)c(=O)c2cc(S(=O)(=O)N3CCOCC3)ccc21	-1.2	-2.7	3.7*	-0.1	3.8
Cc1ccc(-n2ncc3c(NCc4cccnc4)ncnc32)cc1C	-0.8	1.1	0.5	5.0	0.4
CCOC(=O)N1CCN(C(=O)C[C@H]2C(=O)N(Cc3ccc(OC)cc3)C3=CCCCC[C@@]32C(=O)OC)CC1	-1.6	-1.7	-0.8	-3.7	-2.5
CC(C)(C)NC(=O)C(C1CC1)n1c(-c2ccccc2)nc2ccccc21 (stereo not drawn)	-1.5	-2.3	-2.7	-5.1	-2.0
O=C1CCC[C@H]2Cc3nc4ccccc4cc3C[C@]23CCCN13	-0.8	x	x	-0.9	2.6
C[C@H](O)[C@@H]1C(=O)N2CCc3c([nH]c4cccc(-c5ccccc5)c34)[C@@H]2C[C@@H]1N(C)CC1CCCCC1	-1.2	-0.1	-0.6	2.8	1.3
O=C1NC[C@H](CCCCN2C[C@H](Cc3ccccc3)N(CCc3ccccc3)C(=O)C2=O)N(CC2CCCCC2)C1=O	-1.1	6.2	0.0	0.1	-2.3
C=CCn1c(COc2cccc3ccc(C)nc23)nnc1SCC(=O)OC	0.9*	-1.7	1.3	0.7	2.9
SMILES	ssDAF-12 act	SMARCA2 activ	DAX1 StAR inh	hgDAF12 agonist	hcDAF-12 act
CCOc1ccc2nc(N3CCC(C(=O)NCCCN4CCOCC4)CC3)sc2c1	-0.8	6.3	0.3	11.8*	1.5
CSc1nc(N)nc2c1ncn2CC(=O)NCc1ccccc1	0.9*	-2.4	-1.1	-2.3	0.5
O=[N+]([O-])c1cccc(CSc2nnc3ccccn23)c1	-0.9	3.8	0.5	-1.4	-2.4
CCOC(=O)[C@@]12CCCC=C1N(CCc1ccc(Cl)cc1)C(=O)[C@H]2CC(=O)N1CCC(c2ccccc2)CC1	-1.1	-1.0	-0.5	0.0	-2.5
CCCCNC(=O)C(NC(=O)c1ccc(C(F)(F)F)cc1)C(=O)c1ccccc1 (stereo not drawn)	2.4*	-0.6	-0.4	0.9	-0.1
COc1ccc(-c2cc3ccccc3[nH]2)cc1	-0.2	3.2	1.7	9.5	5.6*
Cc1ccc2[nH]c(=O)c(C3C(C#N)=C(N)Oc4c3ccc3cccnc43)cc2c1 (stereo not drawn)	1.1*	-2.1	0.9	4.6	2.9
C=C(C)Cn1c(SCC(=O)N/N=C(\C)c2ccc(Br)cc2)nnc1-c1ccc(Br)cc1	-0.8	-4.2	-0.3	-2.9	-1.8
O=c1ccc(/C=C/c2ccccc2)nn1Cc1ccccc1	-1.3	-2.3	0.8	-0.7	-1.0
COc1ccc(-n2ncc3c(NCc4cccnc4)ncnc32)cc1	0.1	2.9	2.1	11.3*	3.3
CCOC(=O)C(=O)N(CC)C1CCS(=O)(=O)C1 (stereo not drawn)	1.2*	-2.1	0.0	-0.6	4.9
Clc1cccc(Cc2c(-c3ccco3)nc3ccc(Br)cn23)c1	1.9*	-5.5	0.2	0.5	2.6
CCCCNC(=O)C1(C(=O)c2ccc(OC)cc2)CC(C(=O)OCC)=NO1 (stereo not drawn)	-0.6	0.9	0.3	0.4	-0.9
CN1CC=C(c2ccc(C(F)(F)F)cc2)N(c2ccccc2)C1=O	-0.5	-0.1	0.5	0.0	3.4
O=C(NC1CCN(Cc2ccccc2)CC1)c1cccc(Br)c1	-1.4	0.3	-0.1	0.0	-1.9
COc1ccc(-n2c(SCC(=O)Nc3ccc(S(=O)(=O)Nc4nccs4)cc3)nnc2-c2ccco2)cc1	-1.0	-4.6	0.1	-3.8	-1.6
CC(C)[C@H](NC(=O)Cc1ccccc1)C(=O)OCc1cc(=O)n2c(n1)sc1ccccc12	1.1*	-1.9	-0.2	4.3	3.4
COC(=O)[C@]12C[C@H](CC(=O)N3CCN(C(=O)c4ccco4)CC3)C(=O)N(Cc3ccc(Cl)cc3Cl)C1=C[C@H](COCc1ccccc1)O[C@@H]2C	-1.3	-3.7	-0.9	1.9	-2.4
Cc1nc2ccc(Br)cn2c1C(=O)N/N=C\c1ccccc1[N+](=O)[O-]	0.3	3.2	0.0	10.5*	6.2*
COc1cccc(C(=O)NNC(=O)c2ccccc2)c1	1.4*	5.7	0.5	6.5	4.7
CCOC(=O)CSc1nnc2c3ccccc3n(C)c2n1	-1.0	-0.9	-0.2	0.5	-0.8
Nc1ccc(C(=O)N/N=C/c2c[nH]c3ccccc23)cc1	-1.1	5.1	-0.2	4.2	4.0
COc1cc2c(cc1OC)C1CCc3cc4c(cc3C1N=C2)OCO4 (stereo not drawn)	-0.3	0.0	2.4	11.1*	1.5
O=C(c1ccc(-c2ccc([N+](=O)[O-])cc2Cl)o1)N1CCOCC1	-0.8	-1.5	0.0	4.1	0.0
COc1ccc(C(C(=O)NCc2ccccc2)n2c(=O)c(-c3cc4ccccc4[nH]3)nc3ccccc32)cc1 (stereo not drawn)	0.1	-2.1	2.0	4.4	3.5
CN1CCCCC(NC(=O)c2ccccc2)C1=O (stereo not drawn)	-0.6	-0.6	-0.5	1.2	0.3
